Each structure is given as a SMILES string. The source made the active and inactive calls. The calls were made as follows: active = hit-call score of the fitted dose curve at least 0.9, where 1 is the maximum; inactive = score below 0.9.

Read-out in the test: JUN Transcription Factor, JUN (gene 3725)
Briefly: LTEA_HepaRG_JUN: Life Technologies and Expression Analysis (LTEA) Assay for JUN Transcription Factor using HepaRG (AID 2283513). The following applies: mRNA level, 48 h; actives raise or lower the signal. Here is the method:
LTEA_HepaRG is a cell based, multiplexed-readout assay that uses HepaRG, a human liver cell line, with measurements taken at 48 hours after chemical dosing on a 96-well plate.LTEA_HepaRG_JUN is one of 102 assay component(s) measured in the LTEA HepaRG cell culture assay. It is a marker of Cell proliferation, survival, death.Data from the assay component LTEA_HepaRG_JUN was analyzed into 1 endpoint. This assay endpoint, LTEA_HepaRG_JUN, was analyzed with bidirectional fitting relative to DMSO as the negative control and baseline of activity. Using a type of inducible reporter, measures of mRNA induction for gain or loss-of-signal activity can be used to understand regulation of transcription factor activity. To generalize the intended target to other relatable targets, this assay endpoint is annotated to the dna binding intended target family, where the subfamily is basic leucine zipper.
A total of 1060 chemcials from the ToxCast library were tested in eight-point concentration-response experiments. Cell culture and cytotoxicity assays were conducted at Thermo Fisher Scientific's Custom Services facility (Madison, WI). A single lot of human HepaRG cells (Thermo Fisher Scientific, Frederick, MD) was used for the cell culture experiments. 96-well format collagen type I coated plates of human HepaRG cells were prepared using established methods. Briefly, cryopreserved HepaRG cells were thawed, plated at a density of approximately 100,000 cells/well in HepaRG Thaw, Plate, and General Purpose media (HPRG770, Thermo Fisher Scientific), and incubated for 48 hours. 0.5% DMSO was selected as vehicle control to balance the requisite need of DMSO in HepaRG cultures to maintain differentiation (for example, baseline metabolism, proportions of hepatocytes vs. cholangiocytes), while enabling further hepatic receptor pathway activation (for example, PXR and CAR) in response to chemical exposure. 48 hours after plating, the culture medium was replaced with HepaRG Serum-Free Incudtion Media. Cells were exposed to each test chemical in duplicate and maintained in CO2 incubators for another 48 hours. Chemical plates were thawed to room temperature and 200x concentrations of treatment groups were prepared. 8-point conentration-reponse curves were made with the highest exposure at 100 uM, followed by half-log dilutions, all in 0.5% DMSO. Each test plate contained variouse controls, induction positive controls (1mM phenobarbital), cytotoxicity positive controls ([…] aflatoxin B1), vehicle controls (0.5% DMSO), and total lysis controls (0.5% DMSO). Cell morphology images were taken using an Essen IncuCyte FLR automated microscope, with six 96-well plates imaged in about 24 minutes. Images were captured and exported and JPEG files. Spent culture media was transfered to black-well plates for the LDH assay, and remaining media was sorted at -80 C for later use. Cells were treated with RLT buffer and frozen until shipped for gene expression analysis. Total RNA was isolated from the cell suspension in 75 uL of Buffer RLT (Qiagen, Germantown, MD 20874) by Quintiles/Expression Analysis (Durham, NC) using a custom isolation procedure. Total RNA from each plate well was transferred to a preamplification plate. Fluidigm's 96.96 Dynamic ArrayTM (Fluidigm, Amsterdam, the Netherlands) technology was used for gene expression analyses by quantitative reverse transcription polymerase chain reaction (qRT-PCR, performed by Quintiles/Expression Analysis, Durham, NC)89. Standard TaqManTM Assays (Applied Biosystems/ThermoFisher Scientific, Foster City, CA) were used to assess the expression of 93 genes selected based on their selectivity and sensitivity to important hepatic receptors known to be modulated by environmental chemicals; importance in human hepatocyte functionality; and hepatotoxicity. […]
As to `CCCCC(CC)COC(=O)CCCCC(=O)OCc1ccccc1` (stereo not given), the call was inactive. For `CCC(C)(C)C1CCC(O)CC1` (stereo not given), the compound was called inactive.

Regarding `OCCC(F)(F)C(F)(F)C(F)(F)C(F)(F)C(F)(F)C(F)(F)C(F)(F)C(F)(F)F`, the outcome was inactive. `CC(=O)NC1(c2cccc(F)c2)CCN(CC[C@@]2(c3ccc(Cl)c(Cl)c3)CN(c3ccccc3)C(=O)CO2)CC1`: the AC50 (in general, the concentration giving half of the maximal activity seen) is 62.1 µM (active). With `COC(=O)CCCCC(=O)OC`, the compound was called inactive. On the same count and under the same terms, then `CC(O)CO` (stereo not given), with “inactive”. Same read-out and setting: as for `O=C(O)c1ccccc1C(c1ccc(O)cc1)c1ccc(O)cc1`, the entry is “inactive”. With `CCC(=C(c1ccc(O)cc1)c1ccc(OCCN(C)C)cc1)c1ccccc1`, the AC50 was 89.3 µM (active). For the compound `Nc1cccc2c(N)cccc12`, the call was inactive. The same measure, in the same setting: then `CCc1nn(C2CCCCC2)c2cc(C3(C#N)CCC(C(=O)O)CC3)ccc12` (stereo not given), with “inactive”. Take `O=C(O)Cc1cc(I)c(Oc2cc(I)c(O)c(I)c2)c(I)c1`: the AC50 is 52.3 µM (active). For `OC1CCCCC1`, the compound was classed as inactive. Still for that read-out and setting: as for `COc1ccc([N+](=O)[O-])cc1N`, the entry is “inactive”.

With `N#C[C@@H]1CC(F)(F)CN1C(=O)CNC1CC2CCC(C1)N2c1ncccn1` (stereo not given in full), the outcome was inactive. On to `CN1CCN(c2ccccc2/C=C2\SCCN(c3ccc(Cl)c(Cl)c3)C2=O)CC1`, for which the AC50 is 75.5 µM (active). On to `CCCCOCCO`, for which the compound was called inactive.

For the compound `CC#C[C@]1(O)CC[C@H]2[C@@H]3CCC4=CC(=O)CCC4=C3[C@@H](c3ccc(N(C)C)cc3)C[C@@]21C`, the AC50 was 33.7 µM (active). For the compound `CCc1ccc(CCOc2ccc(CC3SC(=O)NC3=O)cc2)nc1` (stereo not given), the compound was called inactive.

In the case of `COCC(C)OCC(C)O` (stereo not given), the compound was classed as inactive. Take `CCCOc1sc(C(=O)N2CCC(c3cc(CN)ccc3F)CC2)c(C)c1Br`: the compound was called inactive. On the same count and under the same terms, as for `CC(C)(C)CC(C)(C)c1ccc(O)c(-n2nc3ccccc3n2)c1`, the entry is “inactive”. The same measure, in the same setting: then `OCCC(F)(F)C(F)(F)C(F)(F)C(F)(F)C(F)(F)C(F)(F)F`, with “inactive”.

In the case of `CCN(CC)CCNc1ccc(CNC=O)c2sc3ccc(OC)cc3c(=O)c12`, the AC50 is 79 µM (active). In the case of `CC[C@H](C)[C@@H](C(=O)O)n1sc2ccccc2c1=O`, the call was inactive. Same read-out and setting: as for `O=[N+]([O-])c1ccc(O)cc1`, the entry is “inactive”; as for `CCCCCCC(=O)O`, “inactive”; as for `CCCCCCCCC(=O)O`, “inactive”. Still for that read-out and setting: as for `c1ccc2c(c1)Cc1ccccc1-2`, the entry is “inactive”; as for `ClC1=C(Cl)C(Cl)(Cl)C(Cl)=C1Cl`, “inactive”.

Regarding `Cc1cc(C)c(O)c(C)c1`, the result was inactive. Still for that read-out and setting: as for `CC1=C(/C=C/C(C)=C/C=C/C(C)=C/C(=O)O)C(C)(C)CCC1`, the entry is “inactive”. The same measure, in the same setting: then `C#C[C@]1(O)CC[C@H]2[C@@H]3CCC4=CC(=O)CC[C@@H]4[C@H]3CC[C@@]21C`, with “inactive”.

With `CCCCCCCCCCCCc1ccccc1S(=O)(=O)O`, the AC50 is 34.7 µM (active). As for `CCCOC(=O)c1ccc(O)cc1`, the call was inactive. Still for that read-out and setting: then `CCCCCCCCCCCCN1CCCC1=O`, with “inactive”; and `c1ccc2c(c1)ccc1ccccc12`, with “inactive”.

Consider `COCC(C)O` (stereo not given), for which the compound was classed as inactive.

Take `O=c1c(-c2ccc(O)cc2)coc2cc(O)ccc12`: the outcome was inactive. On the same count and under the same terms, then `OC1CCC(C2CCCCC2)CC1` (stereo not given), with “inactive”; and `CCCCCCCC(=O)O`, with “inactive”.
